# Only some compounds are listed: those with a hit (about 2% of all), similar ones and a draw of the others.
# FUS suppressor = FUS proteinopathy suppression in yeast; S. cerevisiae FUS-expressing, growth rescue, OD600, 24 h; Potency, µM (doses to about 76.6 µM), hits mostly activators; 0.24% of 390,000 active;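 also: potency is read from the fitted curve at half-maximal effect; plate controls were DMSO vehicle for no effect and reference control for full effect; nearly all actives have a fitted effect of over 55% in size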
#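 Absorbance at 600 nm, taken 24hr after compound addition, measured rescue of FUS-yeast growth at 30C. Induction used 2% galactose with seeding at OD 0.005. Controls: CP55940 from 92uM final, DMSO only.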
# LDHA inh = blocks human lactate dehydrogenase A. purified LDHA, NADH/diaphorase-resazurin fluorescence; hits give low values. activity change, % (values are at about 110 or 230 µM). 0.15% of 480,000 active. AID 1347041; in the data active = activity change below about -30%; inconclusive = mostly about -25% to -30%;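 also: plate controls were DMSO wells for no effect and wells without enzyme for full effect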
#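 LDH5 2 nM; NADH 0.06 mM, pyruvate 0.2 mM; 200 mM Tris pH 7.4, EDTA, Tween-20; 5 min RT. Detection: diaphorase 0.133 mg/mL + resazurin 37 µM, fluorescence ex540/em590 at 0 and 20 min; normalized to enzyme-free and DMSO wells.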
# TDP-43 yeast inh = rescues yeast growth from TDP-43 toxicity; TDP-43 expressing yeast growth rescue, BacTiter-Glo, 24 h; Potency, µM (series often up to 46.1 µM), inactives show at the highest dose growth rescue (activation), actives largely listed as activators; 1.8% of 410,000 active; also: potency is read from the fitted curve at half-maximal effect; % of control where 0% means no effect; nearly all actives have a fitted effect of over 50% in size
#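 In this qHTS, compounds that restore growth of yeast expressing TDP-43 appear as activators. Cells (OD600=0.02, galactose medium, raffinose-pregrown) are incubated with compound 24 hr at 30 deg C and growth is quantified by BacTiter-Glo.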
# aSyn yeast inh = rescues yeast growth from alpha-synuclein toxicity; Yeast expressing alpha-synuclein, growth rescue, BacTiter-Glo, 24 h; 0.14% of 370,000 active; Potency, µM (doses to about 46.1 µM), for inactives: top-dose growth rescue (activation), actives largely listed as activators; also: potency is read from the fitted curve at half-maximal effect; % of control where 0% means no effect; nearly all actives have a fitted effect of over 65% in size
#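 Rescue of yeast growth: cells expressing toxic alpha-synuclein, induced in galactose at OD600 0.02, incubated with compound 24 h at 30 C. ATP luminescence quantified growth; inhibitors of toxicity appear as activators.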
# Abeta yeast res = compounds reversing amyloid beta toxicity in yeast; yeast expressing A-beta42, growth rescue, OD600, 48 h; response scale: 0% DMSO, 100% iron-clioquinol control; Potency, µM (top dose mostly 46.1 µM), most hits filed as activators; 0.063% of 410,000 active; also: potency is read from the fitted curve at half-maximal effect; nearly all actives have a fitted effect of over 55% in size
#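 Growth rescue measured by 600 nm absorbance after 48 h yeast culture at 30 C with compound. Values normalized between DMSO and an equimolar ferric chloride plus clioquinol control.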
# IDH1 R132H inh = inhibitors of human mutant IDH1 R132H | IDH1-R132H enzyme, NADPH consumption, diaphorase/resazurin fluorescence | Potency, µM (top dose mostly 76.6 µM), inactives show top-dose activity change, negative = inhibition, actives largely listed as inhibitors | 0.093% of 390,000 active; also: potency is read from the fitted curve at half-maximal effect; % is scaled to controls: 0 for no effect and ±100 for the full control effect; nearly all actives have a fitted effect of over 65% in size
# Target sequence (O75874 whole entry R132H, stated change not applied): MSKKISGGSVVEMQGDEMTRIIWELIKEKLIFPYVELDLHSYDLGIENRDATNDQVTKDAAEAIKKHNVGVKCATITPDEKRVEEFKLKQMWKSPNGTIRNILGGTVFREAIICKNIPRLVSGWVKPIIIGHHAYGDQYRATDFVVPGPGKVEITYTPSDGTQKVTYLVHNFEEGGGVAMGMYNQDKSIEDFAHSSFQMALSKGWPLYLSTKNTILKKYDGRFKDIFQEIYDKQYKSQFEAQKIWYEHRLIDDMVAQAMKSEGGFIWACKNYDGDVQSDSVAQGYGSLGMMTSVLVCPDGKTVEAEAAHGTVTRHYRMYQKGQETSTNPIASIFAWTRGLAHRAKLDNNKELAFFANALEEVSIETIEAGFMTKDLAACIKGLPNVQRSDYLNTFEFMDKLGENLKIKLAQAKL
#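 IDH1-R132H (0.5 ug/mL dispensed) in pH 7.5 Tris buffer was preincubated 30 min with compound, then given a substrate mix of 0.016 mM NADPH and 2 mM alpha-KG for 80 min at room temperature; remaining NADPH was read by diaphorase/resazurin fluorescence.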
# * marks the source's active call; other numbers are inactive results; i = inactive; u = inconclusive; x = no result shown; ! = not active in a repeat. Unless noted, calls follow the shape of the dose curve; as a rule, active = well fitted curve in the direction sought with a large enough effect; inconclusive = small, poorly fitted or top-dose-only effect, or another doubt; inactive = no such curve, though single readings can be large; an effect the other way counts as inactive or inconclusive.
SMILES,FUS suppressor,LDHA inh,TDP-43 yeast inh,aSyn yeast inh,Abeta yeast res,IDH1 R132H inh
COc1cccc(CC2CC(=O)N(CCc3ccc4c(c3)OCO4)C2=O)c1 (configuration not stated),i,-4,20µM*,4%,i,1%
CSc1ccccc1N=CC1=C(O)CC(C)(C)CC1=O,i,1,u,6%,i,5%
Cc1ccc(-c2nc(CS(=O)CC(=O)N3CCN(c4cccc(Cl)c4)CC3)c(C)o2)cc1 (configuration not stated),u,2,32µM*,x,i,17%
CCOC(=O)c1cc(NC(=O)c2ccc(-c3cc4ccccc4oc3=O)cc2)ccc1N1CCOCC1,x,4,x,x,x,x
CCOc1cccc(Cn2c(=O)c3sccc3n(CC(=O)N(C)C3CCCCC3)c2=O)c1,x,-7,x,x,x,x
O=C(O)c1ccc(-c2ccco2)cc1,x,-11,x,x,x,x
S=C(Nc1cccc(Br)c1)c1ccccc1,i,0,13µM*,-11%,u,-5%
CCN1CCN(C(=O)c2ccc3c(c2)c(C)c(C)n3Cc2ccccc2)CC1,i,-7,12%,6%,i,0%
Nc1nccnc1C(=O)Nc1ccncc1,x,-3,x,x,x,x
CN(C)S(=O)(=O)Oc1ccsc1C(=O)Nc1cccc(Cl)c1,i,1,13µM*,-9%,i,8%
CC1=C(C)CS(=O)N(c2ccc(S(N)(=O)=O)cc2)C1 (configuration not stated),i,1,22%,2%,i,-7%
COc1ccc(OC)c(NC(=O)CSc2ccc(-c3ccco3)nn2)c1,i,6,20µM*,-7%,i,-2%
NC(=S)Cc1ccc(Cl)cc1Cl,i,-13,13µM*,-4%,i,15%
COc1ccc(Cl)cc1NC(=O)N1CCN(c2ccccc2OC)CC1,u,-4,11µM*,13%,i,3%
Cc1onc(-c2c(F)cccc2Cl)c1C(=O)Nc1sc(C)c(-c2ccccc2)c1C(N)=O,x,7,x,x,x,x
Cc1ccc2[nH]c3c(c2c1)CCCC3NC(=O)CCl (configuration not stated),i,1,13%,16%,i,-10%
CCCCC1Cc2[nH][nH]c(=O)c2C(c2ccc(F)cc2)O1 (configuration not stated),u,7,u,26%,i,x
COC(=O)c1ccc(NC(=O)CNCc2ccncc2)cc1,i,-30*,-16%,4%,i,3%
COc1ccccc1N1CCN(C(=O)c2ccc3[nH]c(C)c(C)c3c2)CC1,u,-3,19%,15%,x,0%
O=C(C1CCCN(c2ncnc3c2nc2n3CCCCC2)C1)N1CCN(c2ccccc2F)CC1 (configuration not stated),i,-4,11µM*,-9%,i,4%
Cn1c2ccccc2c(=O)c2cc(C#Cc3cccc(N)c3)ccc21,i,-10,13µM*,1%,i,15%
O=C1CC(c2cccc([N+](=O)[O-])c2)c2c(ccc3ccccc23)N1 (configuration not stated),i,3,-8%,4%,i,-5%
O=C(Cc1cccs1)NCC12CC3CC(CC(C3)C1)C2,x,-3,x,x,x,x
CN(C)c1ccc(C(CNC(=O)c2ccccc2)c2c[nH]c3ccccc23)cc1 (configuration not stated),11µM*,6,3%,-1%,i,-10%
CCOc1ccccc1N1CCN(C(=O)/C=C/c2cccc([N+](=O)[O-])c2)CC1,i,-2,14µM*,13%,i,1%
SMILES,FUS suppressor,LDHA inh,TDP-43 yeast inh,aSyn yeast inh,Abeta yeast res,IDH1 R132H inh
Cc1ccc(C(=O)C2=C(O)C(=O)N(Cc3cccnc3)C2c2ccc(Cl)cc2)o1 (configuration not stated),28µM*,2,-14%,-18%,i,-7%
COc1cc2ccccc2cc1C(=O)N1CCN(c2nc3c(F)cccc3s2)CC1,i,-1,11µM*,x,i,-10%
CC1CCN(C(=O)C2CCCN(c3ncnc4c3nc3n4CCCCC3)C2)CC1 (configuration not stated),i,0,28%,1%,i,-4%
O=C(c1cc2c(=O)n3ccccc3nc2s1)N1CCN(c2cccc(Cl)c2)CC1,u,-1,u,11%,i,5%
CCOC(=O)N1CCC(N2CCN(S(=O)(=O)CC)CC2)CC1,i,-34*,-6%,6%,i,-8%
O=C(Nc1ccccc1)C1Sc2nnc(-c3ccccc3)n2NC12CCCCC2 (configuration not stated),x,8,x,x,x,x
O=C(NNC1=C(C(=O)C(F)(F)F)CCC1)c1ccccc1O,i,-6,-18%,-9%,i,21%

# Source: PubChem (National Center for Advancing Translational Sciences (NCATS))
